Data on 34 compounds can be found in ChEMBL document CHEMBL4513135, “CO-ADD screening of IQOG CSIS (Spain) compounds”.

Measured potencies and affinities stand elsewhere.

One assay relates to Klebsiella pneumoniae. As to conditions: Concentration 32 ug.mL-1; ASSAY_TEST Inhibition of Bacterial Growth; detection method Absorption (OD600); MEDIA CAMHB; plate type 384well; NBS; CORNING #3640; time 18 hr.
In a further assay the test system is Candida albicans. As to conditions: 32 ug/mL.
Another assay deals with Cryptococcus neoformans. As to conditions: Concentration 32 ug.mL-1; ASSAY_TEST Inhibition of Fungal Growth; detection method Resazurin; Absorption (OD600-OD570); plate type 384well; NBS; CORNING #3640.

For the compound `COc1cccc(-c2c(C#N)c(=O)oc3c2ccc2ccccc23)c1`, the Inhibition – broadly, the relative decrease from the control value, in per cent – is 2.22% in the assay with Klebsiella pneumoniae, 24.3% in the assay with Candida albicans and -2.58% in the assay with Cryptococcus neoformans.
Consider `COc1ccc(C=C2N=C(c3ccccc3)SC2=O)cc1`, for which the Inhibition was 19.45% with Klebsiella pneumoniae, 0.65% with Candida albicans and -2.03% with Cryptococcus neoformans.
Turning to `CCOC(=O)c1c(C)nc(N)c(C#N)c1-c1cccs1`, the figures for the Inhibition in the assay on Klebsiella pneumoniae, in the assay on Candida albicans and in the assay on Cryptococcus neoformans were -1.63%, 2.63% and -31.89%, respectively.
In the case of `COC(=O)C(=Cc1ccc(OC)cc1)NC(=O)c1ccccc1`, the Inhibition was 13.3% with Klebsiella pneumoniae, 6.47% in the assay with Candida albicans and -1.73% in the assay on Cryptococcus neoformans.
As to `COc1ccccc1-c1c(C#N)c(=O)oc2c1ccc1ccccc12`, the Inhibition in the assay on Klebsiella pneumoniae is 11.02%; in the assay on Candida albicans it was 9.28%; with Cryptococcus neoformans it was -7.79%.
As for `NC(=O)c1cc2cc(OCc3ccccc3)ccc2[nH]1`, the Inhibition with Klebsiella pneumoniae was 5.14%; in the assay on Candida albicans, 6.4%; in the assay on Cryptococcus neoformans, -61.34%.
As to `NNC(=O)c1c[nH]c2ccc(OCc3ccccc3)cc12`, the results for the Inhibition in the assay on Klebsiella pneumoniae, with Candida albicans and with Cryptococcus neoformans were 3.4%, 1.23% and 0.02%, respectively.
For the compound `COc1cc(Br)c(C=O)cc1OC`, the results for the Inhibition in the assay on Klebsiella pneumoniae, in the assay with Candida albicans and in the assay with Cryptococcus neoformans were 3.95%, 3.94% and -3.9%, respectively.
`COc1ccc(C2c3ccc4ccccc4c3OC(=NBr)C2(Br)C#N)cc1OC` (configuration not stated): the Inhibition in the assay with Klebsiella pneumoniae was 8.89%; with Candida albicans, 5.08%; in the assay on Cryptococcus neoformans, -80.16%.
As for `C#CCN(C)c1nc(NCC2CCN(Cc3ccccc3)CC2)c(C#N)c(-c2ccccc2)c1C#N`, the results for the Inhibition in the assay on Klebsiella pneumoniae, in the assay on Candida albicans and in the assay on Cryptococcus neoformans were 6.45%, 0.51% and -3.47%, respectively.
`O=Cc1cc2ccccc2nc1Cl`: the Inhibition was -2.74% in the assay with Klebsiella pneumoniae, 7.94% in the assay on Candida albicans and -7.31% with Cryptococcus neoformans.
As for `COc1ccccc1C1c2ccc3ccccc3c2OC(=NBr)C1(Br)C#N` (configuration not stated), the Inhibition in the assay with Klebsiella pneumoniae was 11.44%; with Candida albicans, 0.7%; in the assay with Cryptococcus neoformans it was -47.56%.
In the case of `Br.C#CCNCc1ccccc1`, the figures for the Inhibition in the assay on Klebsiella pneumoniae, in the assay on Candida albicans and with Cryptococcus neoformans were 12.8%, -0.33% and -4.9%, respectively.
With `CC(=O)Nc1n[nH]c2nc(N)c(C#N)c(-c3ccccc3)c12`, the Inhibition with Klebsiella pneumoniae was 17.23%; in the assay with Candida albicans it was 3.09%; with Cryptococcus neoformans, -57.93%.
As to `CC1=C(C(=O)N2[C@@H]3C[C@H]4CCC3(CS2(=O)=O)C4(C)C)C(c2ccccc2)C(C#N)=C(N)O1` (some centres not stated), the Inhibition in the assay with Klebsiella pneumoniae is 14.51%; with Candida albicans, 3.41%; with Cryptococcus neoformans, -6.44%.
Regarding `N#CC1(Br)C(=NBr)Oc2c(ccc3ccccc23)C1c1cccc([N+](=O)[O-])c1` (configuration not stated), the figures for the Inhibition in the assay on Klebsiella pneumoniae, with Candida albicans and with Cryptococcus neoformans were 24.92%, 10.2% and -69.53%, respectively.
For `N#CC1=C(N)NC(=O)CC1c1ccccc1` (configuration not stated), in that order: 22.17%, 1.7% and -51.84%.
`Nc1c2c(nc3c1C(c1ccc(O)cc1)c1c(ccc4ccccc14)O3)CCCC2` (configuration not stated): the figures for the Inhibition with Klebsiella pneumoniae, in the assay with Candida albicans and with Cryptococcus neoformans were 8.92%, 2.15% and -0.6%, respectively.
For `O=C(N/N=C/Cc1ccccc1)c1cc2ccccc2[nH]1`, in that order: 10.16%, -1.49% and -3.25%.
Consider `N#CC1=C(Cl)Oc2c(ccc3ccccc23)C1c1ccc([N+](=O)[O-])cc1` (configuration not stated), for which the Inhibition in the assay on Klebsiella pneumoniae was 16.96%; in the assay with Candida albicans, 10.5%; in the assay with Cryptococcus neoformans it was -69.24%.
As to `N#Cc1c(Cl)nc(NC2CCN(Cc3ccccc3)CC2)c(C#N)c1-c1ccccc1`, the figures for the Inhibition with Klebsiella pneumoniae, in the assay on Candida albicans and in the assay on Cryptococcus neoformans were 0.34%, -0.87% and -53.1%, respectively.
Regarding `CCOC(=O)c1c(C)nc2nc3c(c(N)c2c1-c1ccc(OC)cc1)CCCCCC3`, the Inhibition was 2.79% with Klebsiella pneumoniae, -1.03% in the assay on Candida albicans and -97% with Cryptococcus neoformans.
For `Nc1c2c(nc3c1C(c1ccc([N+](=O)[O-])cc1)c1c(ccc4ccccc14)O3)CCCC2` (configuration not stated), in that order: 9.13%, 1.59% and -0.47%.
For `C#CCN(C)c1nc(Sc2ccccc2)c(C#N)c(-c2ccccc2)c1C#N` the same measures were 17.28%, 1.53% and -1.7%.
Regarding `COc1ccc(C2C(C#N)=C(N)Oc3ccc4ccccc4c32)cc1OC` (configuration not stated), the Inhibition with Klebsiella pneumoniae is 12.8%; in the assay on Candida albicans it was 5.6%; in the assay on Cryptococcus neoformans, -62.6%.
`CC1=C(CO)C(c2ccc(C#N)cc2)C(C#N)=C(N)O1` (configuration not stated): the Inhibition in the assay on Klebsiella pneumoniae is 10.02%; in the assay with Candida albicans it was 5.46%; with Cryptococcus neoformans, -8.41%.
Turning to `CC(C(=O)O)c1c[nH]c2ccccc12` (configuration not stated), the Inhibition with Klebsiella pneumoniae was 21.1%; with Candida albicans, 31.5%; in the assay with Cryptococcus neoformans, -3.89%.
As to `COc1nc(NC(C)=O)c(C#N)c(-c2ccccc2)c1C#N`, the Inhibition is 12.51% in the assay on Klebsiella pneumoniae, 2.3% with Candida albicans and -37.64% with Cryptococcus neoformans.
As to `C1CNCCNCCNCCNC1`, the Inhibition in the assay with Klebsiella pneumoniae was 5.58%; in the assay on Candida albicans, 4.25%; in the assay with Cryptococcus neoformans, -3.46%.
`N#Cc1cc(C#N)c(N2CCCCC2)nc1Cl`: the Inhibition was 12.8% in the assay with Klebsiella pneumoniae, 0.28% with Candida albicans and -0.7% in the assay with Cryptococcus neoformans.
Turning to `N#CC1=C(N)Oc2ccc3ccccc3c2C1c1ccccc1` (configuration not stated), the Inhibition was 9.26% in the assay with Klebsiella pneumoniae, 1.08% in the assay with Candida albicans and -36.46% in the assay on Cryptococcus neoformans.
Turning to `COC1=C(C#N)CCC(=O)N1`, the Inhibition in the assay on Klebsiella pneumoniae is 12.74%; in the assay with Candida albicans, 0.89%; in the assay with Cryptococcus neoformans, -77.28%.
For the compound `N#Cc1c(N)nc(N2CCC(Cc3ccccc3)CC2)c(C#N)c1-c1ccccc1`, the Inhibition in the assay with Klebsiella pneumoniae was 7.85%; in the assay on Candida albicans, 1.84%; with Cryptococcus neoformans, -30%.
`N#Cc1cc(C#N)c(N2CCC(Cc3ccccc3)CC2)nc1N`: the Inhibition in the assay with Klebsiella pneumoniae was -9.32%; in the assay on Candida albicans it was 1.71%; with Cryptococcus neoformans it was -23.72%.
